These results are taken from publication PMC7819943, “Rice protein-binding microarrays: a tool to detect cis-acting elements near promoter regions in rice”.

Whole data set: some 68,000 sequences, median “fluorescence intensity (a.u.)” near 9,100, cut for the highest 2% near 16,000. This is one part of a sample in which the highest values are shown more often than they occur.

This assay deals with OsWRKY34 (Oryza sativa, UniProt Q0JBA9 1-250). The experiment in a line: protein-binding microarray (RPBM); PBS, 2% BSA, 51.3 ng/ul salmon testes DNA, 50 uM zinc acetate, 200 nM TF, 25 C, 1 h; high values mean tight binding. Conditions: protein: recombinant; tags: N-terminal polyhistidine and DsRed monomer fusion (pET32a); label: CyDye5-dUTP incorporated in the synthesized complementary strand; 3' TTTTT single-stranded linker to array surface; dsDNA, one strand shown. The essentials: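 Transcription factors, each fused N-terminally to a polyhistidine tag and DsRed, were expressed in E. coli BL21-CodonPlus and purified on Ni–NTA. A custom Agilent array was made double-stranded by primer extension with Cy5-dUTP and blocked with 2% BSA. It was incubated with 200 nM protein in PBS, 2% BSA, salmon testes DNA and 50 µM zinc acetate at 25 °C for 1 h, then washed. The binding signal is per-feature fluorescence intensity (arbitrary units) read on an Axon 4000B scanner.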
Chain of OsWRKY34 (Q0JBA9 entry or part of it): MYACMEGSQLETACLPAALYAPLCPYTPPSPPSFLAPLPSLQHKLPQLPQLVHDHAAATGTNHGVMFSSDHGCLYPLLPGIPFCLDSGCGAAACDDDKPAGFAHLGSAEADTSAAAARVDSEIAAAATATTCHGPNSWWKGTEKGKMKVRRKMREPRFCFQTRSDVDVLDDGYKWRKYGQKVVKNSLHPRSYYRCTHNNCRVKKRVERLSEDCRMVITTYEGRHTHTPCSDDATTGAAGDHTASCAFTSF
Take “CTTTCCTTTCTTTGTTTTTTATCTTTGTTTTCTTTCTTCCCGGAGTCACCTAGTGCAG”: the binding signal is 11800 fluorescence intensity (a.u.).
Next, “CTACTACTCTTTTCTCAGAGCTAGTGAGGGGCGGGCGGGCCGGAGTCACCTAGTGCAG”: 17500 fluorescence intensity (a.u.).
With “TGGCGTGGTCTCGTCTCTTCGTCTTCGGGTGTGCTCACCGCGGAGTCACCTAGTGCAG” the figure was 9650 fluorescence intensity (a.u.); with “CTTGCGGTTCATTTGGGGTTGGTTGGTTCTAGGGTACTGTCGGAGTCACCTAGTGCAG”, 16700 fluorescence intensity (a.u.); with “GGACCTACTTTCGCGATTTTCCCCGGTTGGCCACTACTTTCGGAGTCACCTAGTGCAG”, 18800 fluorescence intensity (a.u.).
Next, “CACACCTCGCCGCTCTTCCCGGCCTCCACCCGCCGCCCTTCGGAGTCACCTAGTGCAG”: 8510 fluorescence intensity (a.u.).
Consider “CACCATTGACTTTTTAGCATATGTTTGACCGTTCGTCTTACGGAGTCACCTAGTGCAG”, for which the binding signal was 18200 fluorescence intensity (a.u.).
Next, “GTAGTTTTGTGAAATTTACTTTTTTTTTTTTTTTTGATAACGGAGTCACCTAGTGCAG”: 9770 fluorescence intensity (a.u.); “TTTAGTACGTGTTTGACCATTCGTCTTATTAAAAAAATTTCGGAGTCACCTAGTGCAG”: 9130 fluorescence intensity (a.u.); “CTCTCATCCGATTCCTGCGTTTTTCCTGTGGTTCAATCATCGGAGTCACCTAGTGCAG”: 17900 fluorescence intensity (a.u.).
With “CCTCCGCTTCTTCGCCGCCGCCGCCATCCCGCCCTAGCGACGGAGTCACCTAGTGCAG” the figure was 9070 fluorescence intensity (a.u.); with “TCCTGTTTAAAGTTTTTTTTTGTGATTTTTAGATAAAAAACGGAGTCACCTAGTGCAG”, 9030 fluorescence intensity (a.u.); with “CTCTCTCCTACTGTAGGCCACCACCACCGCGACCGCACGACGGAGTCACCTAGTGCAG”, 9340 fluorescence intensity (a.u.).
Next, “GTGCAGTTGTCTTCTTCTGTTCTTTGGTCATATAGTAGTTCGGAGTCACCTAGTGCAG”: 14900 fluorescence intensity (a.u.); “AGGCGGAGGAGGGGAGGCGGAAGGGGTTCGCGTCGGCGGCCGGAGTCACCTAGTGCAG”: 12200 fluorescence intensity (a.u.); “GTCTCCATTGCACCCACGTTGGATCCGCCCTTGCACATGGCGGAGTCACCTAGTGCAG”: 8470 fluorescence intensity (a.u.).
As to “TGTGCTAAAAAAGTCAACGGTGTCAAATATTTCGAAACGGCGGAGTCACCTAGTGCAG”, the binding signal is 14700 fluorescence intensity (a.u.).
With “CTTGGTGGTTCTTTTCTTCTTCTAGATTTATCCCCATTTTCGGAGTCACCTAGTGCAG” the figure was 16700 fluorescence intensity (a.u.); with “GTGCTACCTCCATCCCAATATACTTGTCGTTTTAAGTTTTCGGAGTCACCTAGTGCAG”, 11800 fluorescence intensity (a.u.).
Next, “TGAATTTGTGGTTTTTTTTGGGGAGGGTTTTTTTTTTCTTCGGAGTCACCTAGTGCAG”: 34600 fluorescence intensity (a.u.); “ACGCGCGCTACATTCTCCACCTCTCCACCATTCCAAACTGCGGAGTCACCTAGTGCAG”: 9850 fluorescence intensity (a.u.); “GATGCGGGTGAGGTGCCGCGCTGTGGGGAGAGAGGGTGGGCGGAGTCACCTAGTGCAG”: 8560 fluorescence intensity (a.u.).
With “TCTCTTATACTGATTTTTGGGTCCAATCCCTTACCGTTGACGGAGTCACCTAGTGCAG” the figure was 8150 fluorescence intensity (a.u.).
As for “AACCTCAATTTTGTTTGTTTTGCCTTTTGGTTCAAATACTCGGAGTCACCTAGTGCAG”, the binding signal is 8180 fluorescence intensity (a.u.).
With “AGTTATTTATTTTGTTGTGGTTTGTTTTATAGTTAAAGGTCGGAGTCACCTAGTGCAG” the figure was 10100 fluorescence intensity (a.u.); with “CCGGTCGTTTCCCGTATTGTTGGCATATATGTACACGGAGCGGAGTCACCTAGTGCAG”, 8030 fluorescence intensity (a.u.).
Next, “GTGGGCAGATTTAGTTTTAATGGGTGTGGGTACGGAGAGTCGGAGTCACCTAGTGCAG”: 8900 fluorescence intensity (a.u.); “GCTGTTGACTTTCGACCTACGTTTGACCATTCGTTTTATTCGGAGTCACCTAGTGCAG”: 20600 fluorescence intensity (a.u.).
Next, “CTGGCACTTGGCACTTGGTTAATTCCACTCACTCATCACTCGGAGTCACCTAGTGCAG”: 8260 fluorescence intensity (a.u.).
For “GGCGAGTGGCGGATTTGTTTTTGGTTTGTTTTTGAGTTTGCGGAGTCACCTAGTGCAG”, the binding signal is 9060 fluorescence intensity (a.u.).
With “TTCCACAGAGTCAAGTCCACAGAACGTATGCTCCATGTTCCGGAGTCACCTAGTGCAG” the figure was 8160 fluorescence intensity (a.u.); with “TTTACTAAACTCGATCAGTTCTTCCCATATACTCTTGTGACGGAGTCACCTAGTGCAG”, 9070 fluorescence intensity (a.u.).
Next, “TTGTTTCCTATACTTCCTACCAAATGTTCTGATTTTACTGCGGAGTCACCTAGTGCAG”: 9520 fluorescence intensity (a.u.); “GAGATGTGTCCATATTTGTAGTATTGGGTGGTATCTATTTCGGAGTCACCTAGTGCAG”: 8550 fluorescence intensity (a.u.).
Next, “TAGCTTAATATTTTTTTTCTCGCTAGCTTTATTTAAAATGCGGAGTCACCTAGTGCAG”: 8170 fluorescence intensity (a.u.).
As for “ATCGTACCATTATTCAAAATTTTAAATAGTTACATGTTCACGGAGTCACCTAGTGCAG”, the binding signal is 8120 fluorescence intensity (a.u.).
Next, “GCCTATTTTTTCGTACGGAGTTGGCTTGTAGTAGTTGCATCGGAGTCACCTAGTGCAG”: 8950 fluorescence intensity (a.u.); “GATGGCTTCGATTTGCTGTGTTACTTCTTTTTTCTAGTTTCGGAGTCACCTAGTGCAG”: 16900 fluorescence intensity (a.u.); “TTATCAATATCTCTCTCTCGGCGCGTATAGCCGTCGCGCGCGGAGTCACCTAGTGCAG”: 8690 fluorescence intensity (a.u.).
With “CGATGAGGAGGAGGAGGGGCAACAGTGTTAGGGTGGATTTCGGAGTCACCTAGTGCAG” the figure was 12100 fluorescence intensity (a.u.); with “TGGAAAGAGGAGGGCGGGGAGAGGACTGGGGAGGGCGGGGCGGAGTCACCTAGTGCAG”, 17700 fluorescence intensity (a.u.).
Next, “CAGGACTGCGTGCTCCTTCTCGTTGTTCCTTACTCACCTTCGGAGTCACCTAGTGCAG”: 9560 fluorescence intensity (a.u.).
